For test [1], the target named is Cytochrome P450 2C9 (Homo sapiens) (UniProt P11712). In words: Cytochrome P450 Family 2 Subfamily C Member 9 (CYP2C9) small molecule antagonists: luciferase reporter qHTS assay (AID 1671198). The essentials: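 P450-Glo proluciferin substrate with CYP2C9 enzyme; 10 min RT preincubation, then NADPH regeneration 1 h at 37C; luciferin detection reagent 20 min RT, luminescence in relative luminescence units.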
Background: In a reporter assay the amount or activity of a reporter protein is the signal.

The target in test [2] is Cytochrome P450 1A2 (Homo sapiens) (UniProt P05177). Briefly: Cytochrome P450 Family 1 Subfamily A Member 2 (CYP1A2) small molecule antagonists: luciferase reporter qHTS assay (AID 1671199). The essentials: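 CYP1A2 turnover of a luminogenic substrate was quantified after 1 h with NADPH regeneration at room temperature. Furafylline served as positive control.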
For test [3], the target named is Voltage-gated inwardly rectifying potassium channel KCNH2 (Homo sapiens) (UniProt Q12809). Briefly: Human Ether-a-go-go-Related Gene (hERG) channel small molecule antagonists: fluorescence cell-based qHTS assay (AID 1671200). The essentials: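 Channel function was assessed by thallium flux. Cells seeded the previous day and kept at 37 C took up FluxOR II dye over 1 h in the dark at room temperature, then sat another 10 min before stimulation.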
Background: hERG is a cardiac potassium channel; its block is linked to QT prolongation.

Test [4] has as its target Cytochrome P450 3A4 (Homo sapiens) (UniProt P08684). In words: Cytochrome P450 Family 3 Subfamily A Member 4 (CYP3A4) small molecule antagonists: luciferase reporter qHTS assay (AID 1671201). The essentials: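 Compounds in DMSO were pin-transferred onto CYP3A4 enzyme-substrate mix and held 10 min at room temperature. NADPH regenerating solution started the reaction for 1 h; luciferin detection reagent stopped it, and luminescence was read after 20 min.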

Where “and” joins values, the source holds several entries; their conditions need not be identical. Equal entries are not always repeated. Results filed as inconclusive are left out. Where a structure was tested more than once in an assay, its records may differ in their call. Calls of active or inactive are those of the source. Calls come from the whole dose curve; as a rule, active = well fitted curve in the direction sought with a large enough effect in the repeat runs; inconclusive = weak or mixed curves; inactive = no such curve, though single readings can be large; an effect the other way counts as inactive or inconclusive.
Note: nearly all actives have a fitted effect of over 50% in size.
Potency is the fitted concentration of half-maximal effect.

Sequence of Voltage-gated inwardly rectifying potassium channel KCNH2 (Homo sapiens) (Q12809 whole entry, looked up): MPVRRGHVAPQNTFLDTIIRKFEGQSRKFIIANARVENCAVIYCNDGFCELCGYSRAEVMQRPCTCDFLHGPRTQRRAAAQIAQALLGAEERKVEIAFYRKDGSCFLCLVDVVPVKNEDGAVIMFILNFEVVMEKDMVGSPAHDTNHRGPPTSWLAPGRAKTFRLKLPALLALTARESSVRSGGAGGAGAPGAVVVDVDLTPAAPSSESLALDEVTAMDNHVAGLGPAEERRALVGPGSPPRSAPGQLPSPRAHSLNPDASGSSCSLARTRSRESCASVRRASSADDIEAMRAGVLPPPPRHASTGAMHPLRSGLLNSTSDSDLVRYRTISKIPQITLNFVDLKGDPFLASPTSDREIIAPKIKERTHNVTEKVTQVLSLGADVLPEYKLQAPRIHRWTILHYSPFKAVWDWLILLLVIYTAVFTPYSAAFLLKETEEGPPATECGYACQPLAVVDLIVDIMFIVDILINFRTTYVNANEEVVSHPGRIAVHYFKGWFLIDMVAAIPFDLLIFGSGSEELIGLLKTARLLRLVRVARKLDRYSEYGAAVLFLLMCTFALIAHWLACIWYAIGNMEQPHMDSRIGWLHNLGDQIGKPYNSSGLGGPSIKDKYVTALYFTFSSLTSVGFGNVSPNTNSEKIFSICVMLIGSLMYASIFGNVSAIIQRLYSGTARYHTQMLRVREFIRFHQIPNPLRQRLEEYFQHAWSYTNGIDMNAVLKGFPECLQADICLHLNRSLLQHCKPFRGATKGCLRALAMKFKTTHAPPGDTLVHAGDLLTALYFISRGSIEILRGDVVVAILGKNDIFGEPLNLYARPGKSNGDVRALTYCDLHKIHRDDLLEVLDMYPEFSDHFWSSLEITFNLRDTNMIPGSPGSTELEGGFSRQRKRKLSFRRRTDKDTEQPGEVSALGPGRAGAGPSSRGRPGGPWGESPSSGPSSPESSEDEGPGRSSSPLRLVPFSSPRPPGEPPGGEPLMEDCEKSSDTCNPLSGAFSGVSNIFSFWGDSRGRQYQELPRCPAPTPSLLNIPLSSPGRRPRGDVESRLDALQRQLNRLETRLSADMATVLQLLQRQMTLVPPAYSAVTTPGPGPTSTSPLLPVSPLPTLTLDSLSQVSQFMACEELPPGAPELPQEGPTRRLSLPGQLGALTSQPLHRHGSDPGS
Sequence of Cytochrome P450 1A2 (Homo sapiens) (P05177 whole entry, looked up): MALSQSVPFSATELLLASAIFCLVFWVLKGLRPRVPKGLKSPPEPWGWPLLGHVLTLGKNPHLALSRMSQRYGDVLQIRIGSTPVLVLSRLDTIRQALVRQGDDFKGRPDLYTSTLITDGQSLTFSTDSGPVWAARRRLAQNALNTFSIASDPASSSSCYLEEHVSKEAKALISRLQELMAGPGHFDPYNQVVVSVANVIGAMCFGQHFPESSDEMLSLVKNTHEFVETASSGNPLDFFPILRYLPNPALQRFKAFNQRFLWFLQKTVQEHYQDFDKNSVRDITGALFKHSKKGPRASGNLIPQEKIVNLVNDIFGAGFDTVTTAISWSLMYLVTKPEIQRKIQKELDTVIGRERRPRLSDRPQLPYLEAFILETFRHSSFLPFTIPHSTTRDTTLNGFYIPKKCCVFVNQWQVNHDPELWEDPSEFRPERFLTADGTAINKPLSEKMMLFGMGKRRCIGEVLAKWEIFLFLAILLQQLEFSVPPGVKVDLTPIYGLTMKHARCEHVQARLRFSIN
Sequence of Cytochrome P450 3A4 (Homo sapiens) (P08684 whole entry, looked up): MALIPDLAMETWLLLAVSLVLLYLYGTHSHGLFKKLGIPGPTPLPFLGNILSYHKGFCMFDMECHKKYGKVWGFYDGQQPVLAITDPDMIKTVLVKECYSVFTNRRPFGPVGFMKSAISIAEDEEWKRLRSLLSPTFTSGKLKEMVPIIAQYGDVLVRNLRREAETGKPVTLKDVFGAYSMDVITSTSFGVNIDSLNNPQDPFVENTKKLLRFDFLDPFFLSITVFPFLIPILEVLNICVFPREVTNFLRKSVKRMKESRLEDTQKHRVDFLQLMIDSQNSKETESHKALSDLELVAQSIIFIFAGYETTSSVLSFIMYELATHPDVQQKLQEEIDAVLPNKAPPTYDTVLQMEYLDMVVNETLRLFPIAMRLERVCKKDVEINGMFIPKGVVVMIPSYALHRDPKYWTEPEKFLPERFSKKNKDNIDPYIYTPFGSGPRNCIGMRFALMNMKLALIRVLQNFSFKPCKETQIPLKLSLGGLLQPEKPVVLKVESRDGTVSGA
Sequence of Cytochrome P450 2C9 (Homo sapiens) (P11712 whole entry, looked up): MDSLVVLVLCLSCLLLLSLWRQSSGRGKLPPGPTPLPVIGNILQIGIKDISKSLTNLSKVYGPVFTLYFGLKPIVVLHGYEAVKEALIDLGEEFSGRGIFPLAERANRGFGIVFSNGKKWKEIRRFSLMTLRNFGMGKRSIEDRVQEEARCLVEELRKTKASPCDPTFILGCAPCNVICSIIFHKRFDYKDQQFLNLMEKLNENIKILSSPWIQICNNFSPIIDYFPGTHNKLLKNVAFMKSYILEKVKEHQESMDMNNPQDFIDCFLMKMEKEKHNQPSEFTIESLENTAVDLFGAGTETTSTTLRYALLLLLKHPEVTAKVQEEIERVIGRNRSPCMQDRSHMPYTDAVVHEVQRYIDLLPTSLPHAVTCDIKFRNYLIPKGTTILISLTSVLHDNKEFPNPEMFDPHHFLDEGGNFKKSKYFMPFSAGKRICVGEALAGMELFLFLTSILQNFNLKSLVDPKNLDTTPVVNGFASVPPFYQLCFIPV

`O=S1(=O)OC(c2ccc(O)cc2)(c2ccc(O)cc2)c2ccccc21`: the Potency was 3.17 µM (active) and 3.56 µM (active) and 2.45 µM (active) in test [1]; 25.2 µM (active) and 39.9 µM (active) in test [2]. Moreover, the Potency entry in test [3] and in test [4] was “inactive” throughout.

As for `CCCCCCCCCCCC[N+](C)(C)Cc1ccccc1`, the Potency in test [1] was 77.2 µM (active); in test [2] it was 34.9 µM (active) and 38.7 µM (active) and 36.3 µM (active); in test [3], 1.08 µM (active) and 1.5 µM (active) and 1.07 µM (active). The Potency entry in test [4] is “inactive”.

Take `COc1ccc(C(Cl)=C(c2ccc(OC)cc2)c2ccc(OC)cc2)cc1`: in test [1], the Potency is 8.9 µM (active) and 7.96 µM (active) and 7.76 µM (active). The Potency entry in test [2], in test [3] and in test [4] was “inactive” each time.

In the case of `O=C(O)CC(O)C(=O)O` (stereo not given), the Potency entry in test [1], in test [3] and in test [4] was “inactive” in each case. Moreover, the Potency result in test [2] is “inactive and 35.6 µM (active)”.

Turning to `Cc1cccc(C)c1`, the Potency result in test [1], in test [2], in test [3] and in test [4] was “inactive” throughout.

Consider `CC(=O)C(=O)O`, for which the Potency result in test [1], in test [3] and in test [4] was “inactive” in each case. The Potency entry in test [2] was “inactive and 22.4 µM (active)”.

Regarding `Cc1cn([C@H]2C=C[C@@H](CO)O2)c(=O)[nH]c1=O`, the Potency entry in test [1], in test [2], in test [3] and in test [4] was “inactive” throughout.

Regarding `CN(C)CCOC(C)(c1ccccc1)c1ccccn1` (stereo not given), the Potency entry in test [1], in test [2], in test [3] and in test [4] was “inactive” in each case.

Turning to `NS(=O)(=O)O`, the Potency result in test [1], in test [2], in test [3] and in test [4] was “inactive” throughout.

Consider `O=C(O)c1ccccc1`, for which the Potency entry in test [1], in test [3] and in test [4] was “inactive” in each case. The Potency in test [2] is 37.4 µM (active) and inactive.

As to `NC(CO)(CO)CO`, the Potency entry in test [1], in test [2], in test [3] and in test [4] was “inactive” in each case.

Take `Cc1c(C(=O)O)c(O)cc2c1C(=O)c1c(O)c([C@@H]3O[C@H](CO)[C@@H](O)[C@H](O)[C@H]3O)c(O)c(O)c1C2=O`: the Potency in test [1] was 34.7 µM (active) and 39.9 µM (active); in test [2], 34.7 µM (active) and 39.9 µM (active) and inactive. The Potency result in test [3] and in test [4] was “inactive” each time.

Turning to `COc1ccc2cc(S(=O)(=O)N[C@H](CC(=O)N[C@H](Cc3ccc(CN4[C@H](C)CCC[C@@H]4C)cc3)C(=O)N(C)C(C)C)c3ccc4c(c3)OCO4)ccc2c1`, the Potency in test [1] is 59.9 µM (active); in test [3] it was 7.34 µM (active); in test [4], 0.0949 µM (active). Besides, the Potency entry in test [2] was “inactive”.

Turning to `Cc1cc(=O)oc2cc(O)ccc12`, the Potency result in test [1], in test [3] and in test [4] was “inactive” each time. Also, in test [2], the Potency is 31.7 µM (active) and 25.2 µM (active) and 17.4 µM (active).

Regarding `CS(=O)(=O)OCCCCOS(C)(=O)=O`, the Potency entry in test [1], in test [2], in test [3] and in test [4] was “inactive” in each case.

Take `CCCCCCCC(=O)OCC(COC(=O)CCCCCCC)OC(=O)CCCCCCC`: the Potency result in test [1], in test [2], in test [3] and in test [4] was “inactive” each time.

Take `CCCCC(CC)C(=O)O` (stereo not given): the Potency entry in test [1] was “inactive and 71 µM (active)”. The Potency entry in test [2], in test [3] and in test [4] was “inactive” each time.

Turning to `O=C1O[C@H]([C@@H](O)CO)C(O)=C1O`, the Potency entry in test [1], in test [3] and in test [4] was “inactive” throughout. Moreover, in test [2], the Potency entry was “inactive and 19.5 µM (active)”.

As for `NC1CCCCC1`, the Potency entry in test [1], in test [3] and in test [4] was “inactive” each time. For the same molecule, the Potency in test [2] was 40.2 µM (active) and inactive.

With `CCN(Cc1c(F)cccc1Cl)c1c([N+](=O)[O-])cc(C(F)(F)F)cc1[N+](=O)[O-]`, the Potency was 7.96 µM (active) in test [1] and 0.399 µM (active) in test [4]. In addition, the Potency result in test [2] and in test [3] was “inactive” each time.

Regarding `CCOC(N)=O`, the Potency entry in test [1], in test [2], in test [3] and in test [4] was “inactive” in each case.

With `O=CC(=O)c1ccccc1`, the Potency entry in test [1], in test [3] and in test [4] was “inactive” throughout. Besides, the Potency in test [2] is 35.6 µM (active).

With `COc1cccc(O)c1O`, the Potency result in test [1], in test [3] and in test [4] was “inactive” throughout.

With `NS(=O)(=O)c1cc2c(cc1Cl)NCNS2(=O)=O`, the Potency result in test [1], in test [3] and in test [4] was “inactive” each time.

On to `CCCC[P+](CCCC)(CCCC)CCCC`, for which the Potency in test [3] is 21.8 µM (active) and 22.3 µM (active) and 12.3 µM (active).

In the case of `CC(O)(P(=O)(O)O)P(=O)(O)O`, the Potency entry in test [1], in test [3] and in test [4] was “inactive” each time.

For the molecule `O=C1NS(=O)(=O)c2ccccc21`, the Potency result in test [3] was “inactive”.

With `CN1CCC[C@H]1c1cccnc1`, the Potency entry in test [2] and in test [3] was “inactive” each time.

For `Cn1c(=O)c2c(ncn2C)n(C)c1=O`, the Potency entry in test [3] is “inactive”.

`C1=CC2C3C=CC(C3)C2C1` (stereo not given): the Potency in test [2] was 57 µM (active). For the same molecule, the Potency entry in test [3] and in test [4] was “inactive” in each case.

As for `CC(=O)CC(c1ccccc1)c1c(O)c2ccccc2oc1=O` (stereo not given), in test [3], the Potency result was “inactive”.

In the case of `CCCCNC(=O)NS(=O)(=O)c1ccc(C)cc1`, the Potency entry in test [3] was “inactive”.

`O=C1NC(=O)C(c2ccccc2)(c2ccccc2)N1`: the Potency result in test [3] was “inactive”.

Take `CCOc1ccc(NC(C)=O)cc1`: the Potency result in test [1], in test [3] and in test [4] was “inactive” throughout.

In the case of `CCCc1cc(=O)[nH]c(=S)[nH]1`, the Potency entry in test [1], in test [2], in test [3] and in test [4] was “inactive” throughout.

Source of the values: PubChem BioAssay (Tox21).
